# Measured values from ChEMBL document CHEMBL3433997, “St. Jude Leishmania screening dataset” (2016).
# Tests used:
# Assay type in all cases: functional
# [1] = molecular target: Solute carrier family 2, facilitated glucose transporter member 1 (Homo sapiens) (UniProt P11166); test: ST_JUDE_LEISH: Cytotoxicity at 2uM final concentration against transgenic Leishmania Mexicana promastigotes LmGLUT1 that are glucose transport deficient and complemented with the human glucose transporter GLUT1. Activity is measured by DNA content using SYBR green in vitro
# [2] = molecular target: Hexose transporter 1 (Plasmodium falciparum) (UniProt O97467); test: ST_JUDE_LEISH: Cytotoxicity at 2uM final concentration against transgenic Leishmania Mexicana promastigotes LmPfHT that are glucose transport deficient and complemented with the Plasmodium falciparum hexose transporter. Activity is measured by DNA content using SYBR green in vitro
# [3] = molecular target: Glucose transporter (Leishmania mexicana) (UniProt O61059); test: ST_JUDE_LEISH: Cytotoxicity at 2uM final concentration against transgenic Leishmania Mexicana promastigotes LmGT2 that are glucose transport deficient and complemented with the L. Mexicana glucose transporter 2. Activity is measured by DNA content using SYBR green in vitro
# Sequence of Solute carrier family 2, facilitated glucose transporter member 1 (Homo sapiens) (P11166 whole entry): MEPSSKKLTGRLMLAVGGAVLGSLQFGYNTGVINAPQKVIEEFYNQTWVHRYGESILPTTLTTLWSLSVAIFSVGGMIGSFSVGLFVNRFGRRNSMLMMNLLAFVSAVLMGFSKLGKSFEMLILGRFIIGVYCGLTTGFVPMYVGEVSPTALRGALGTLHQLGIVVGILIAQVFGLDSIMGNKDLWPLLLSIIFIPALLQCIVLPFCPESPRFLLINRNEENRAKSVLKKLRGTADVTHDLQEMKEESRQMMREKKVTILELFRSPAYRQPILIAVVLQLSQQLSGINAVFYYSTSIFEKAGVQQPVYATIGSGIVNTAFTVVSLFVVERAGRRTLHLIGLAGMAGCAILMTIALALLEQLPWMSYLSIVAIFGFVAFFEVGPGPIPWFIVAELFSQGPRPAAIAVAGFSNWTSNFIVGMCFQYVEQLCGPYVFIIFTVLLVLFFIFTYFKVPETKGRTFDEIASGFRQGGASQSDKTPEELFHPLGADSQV
Structure (SMILES),inhibition [1],inhibition [2],inhibition [3]
CCN(CC)CCOc1ccc(C(O)(C#CC(O)(c2ccc(OCCN(CC)CC)cc2)c2ccc([N+](=O)[O-])cc2)c2ccc([N+](=O)[O-])cc2)cc1 (centres undefined),61%,32.7%,4.31%
O=C1CSc2ccc(CNC3CCN(CCc4c(F)cnc5ccc(F)cc45)CC3)nc2N1,-2.82%,0.21%,-1.74%
O=C(/C=C/c1ccc(Cl)c(Cl)c1)NCCCCCN1CCC(NC(=O)Nc2ccc(Cl)c(C(F)(F)F)c2)CC1,1.18%,0.31%,1.66%
Nc1nc(N)c2c(Cc3ccccc3)cccc2n1,0.09%,4.13%,2.02%
CC(C)c1ccc(S(=O)(=O)Nc2cccc(CCN3CCC(N4CCCCC4)CC3)c2)cc1,38%,4.08%,1.03%
O=C(NCc1ccccc1)Nc1ccc(-c2ccc(-c3nc4cc(C(F)(F)F)ccc4[nH]3)cc2)cc1,2.91%,4.48%,0.55%
Cn1nccc1C(=O)NCCNCc1ccc(-c2ccc(-c3nc4ccccc4[nH]3)s2)cc1,4.38%,3.81%,0.63%
Cc1cccc(Nc2nccc(NCC(O)c3ccc(C(F)(F)F)cc3)n2)c1 (centres undefined),10.6%,11.4%,2.83%
NC(=O)c1cccc(C(=O)Nc2cccc(-c3ccc(-c4nc5ccccc5[nH]4)s3)c2)c1,1.49%,1.48%,0.12%
CC(=O)c1c(Cc2cccc(C(F)(F)F)c2)c[nH]c1C,5.85%,3.6%,-0.87%
c1cncc(-c2cc(N3CCCCC3)nc(-c3ccncc3)n2)c1,8.22%,6.14%,4.53%
CCCCCCc1cc(OC)c(OC)cc1C(C)Nc1ccnc2cc(Cl)ccc12 (centres undefined),8.21%,5.09%,0.14%
O=C(NCC1CC1)C1CCN(C(c2ccccc2)c2cc(F)cc(F)c2)CC1 (centres undefined),3.61%,3.92%,-1.03%
Cc1ccc(Cn2c(N3CCC(C(=O)NCc4ccccn4)CC3)nc3ccccc32)cc1,4.09%,4.68%,7.97%
CCC[C@@H]([C@@H](Cc1ccc(C)s1)C(=O)N[C@@H](CNC(C)=O)C(=O)Nc1nccs1)N(O)C=O,12%,9.56%,8.72%
CN1CCN(Cc2ccc(-c3ccc4c(Nc5ccc(Oc6ccccc6)cc5)ccnc4c3)o2)CC1,-0.9%,-0.3%,0.49%
Cc1cc(N[C@@H](Cc2ccccc2)C(=O)NC2CCCC2)nc(NCCc2cccs2)n1,1.27%,2.88%,1.56%
O=C(Nc1ccc(-c2nc3ccccc3[nH]2)cc1)C1CCN(Cc2cccc(F)c2F)CC1,24.2%,28.4%,16%
c1ccc2c(NCCCCCCNc3ccnc4ccccc34)ccnc2c1,-2.25%,-0.51%,-2.32%
CC(C)CNCc1cccc(-c2ccccc2CN(C(=O)NCCc2ccccc2)C2CCN(Cc3ccccc3)CC2)c1,13.1%,11.4%,8.25%
CCCCCN1CCC(NS(=O)(=O)c2cccc(C(=O)Nc3ccc(Cl)cc3)c2)CC1,-0.5%,1.63%,2.4%
O=C(Nc1ccc(-c2cccc(-c3nc4cc(C(F)(F)F)ccc4[nH]3)c2)cc1)c1cccnc1,0.28%,0.06%,-1.11%
Cc1cc2[nH]c(-c3ccc(C(=O)NCCCN4CCN(c5cccc(Cl)c5)CC4)s3)nc2cc1Cl,3.07%,3.29%,2.02%
COc1ccc(CNCc2ccc(F)cc2)cc1-c1ccc(OC)c(S(=O)(=O)NCCN2CCCC2)c1,5.21%,6.27%,4.28%
COc1cc2nc(N3CCC(CNC(=O)c4ccc(-c5ccc(C(F)(F)F)cc5)cc4)CC3)nc(N)c2cc1OC,2.82%,2.34%,-0.23%

Structure (SMILES),inhibition [1],inhibition [2],inhibition [3]
O=C(/C=C/c1ccc(C(F)(F)F)cc1)NCCCCCN1CCN(C(=O)Nc2ccc(Cl)cc2)CC1,2.27%,3.09%,1.84%
CC(C)NCc1cccc(-c2cccc(NC(=O)c3ccc(C#N)cc3)c2)c1,-1.2%,1.04%,-1.22%
O=C(Cc1ccccc1)NC(c1ccc(Cl)cc1)c1ccc2cccnc2c1O (centres undefined),6.92%,4.47%,1.97%
CC(C)(CNC(=O)C1CCN(CCOc2ccc(F)c(F)c2)CC1)c1nc(-c2ccc(Cl)c(O)c2)c(-c2ccncc2)[nH]1,4.62%,4.16%,5.08%
c1cnc2ccc(NCc3ccc(-c4ccc(CNC5CCCC5)cc4)cc3)cc2c1,0.93%,0.1%,-6.73%
Cc1ccccc1CN1CCCN(Cc2ccc(C(=O)Nc3ccc(Cl)cc3)cc2)CC1,7.5%,6.18%,6.4%
O=C1c2ccccc2C(=O)N1c1ccc(S(=O)(=O)N2CCOCC2)cc1,8.7%,6.66%,8.08%
CCCCc1ccc(CCNCCCCCCNCCc2ccc(O)c(O)c2)cc1,0.01%,-0.03%,-1.2%
CN1CCN(c2ccc(Nc3ccnc4ccc(-c5ccccc5)cc34)cc2)CC1,1.32%,1.83%,-1.67%
CN(C)Cc1ccc2cc(NC(=O)c3ccc(-c4ccc(Cl)cc4)cc3)ccc2n1,2.13%,1.6%,2.79%
O=C(NC1CCN(Cc2ccccc2)CC1)c1ccc(-c2nc3cc(Cl)c(Cl)cc3[nH]2)s1,0.03%,1.08%,1.39%
CS(=O)(=O)c1ccc(CCNCc2ccc(-c3ccc(CN(C(=O)C4CC(=O)c5ccccc54)C4Cc5ccccc5C4)cc3)nc2)cc1 (centres undefined),1.52%,-0.58%,-0.89%
CCN(CCNS(C)(=O)=O)c1ccc(N)c(C)c1,1.65%,1.06%,1.72%
N=C(N)NC(=O)Nc1ccc(Cl)c(Cl)c1,3.47%,-2.48%,-1.06%
O=C(NCCCCN1CCC(c2c[nH]c3ccc(-c4ccccc4)cc23)CC1)c1ccc(-c2ccccc2)cc1,5.96%,4.21%,5.24%
O=C(CSc1nc2ccccc2c(=O)n1CC1CCCO1)Nc1cc(C(F)(F)F)ccc1Cl (centres undefined),9.97%,9.45%,6.14%
Cc1ccc2[nH]c(C)cc(=NN=Cc3ccccc3F)c2c1,13.5%,12.6%,8.78%
N#Cc1cccc(CNC(=O)c2cccc(Nc3ccnc4ccc(F)cc34)c2)c1,-0.1%,1.25%,0.82%
Cc1cc(N(C)CCCN(C)C)nc(Nc2ccc(Cl)cc2)n1,-1.04%,1.73%,-0.32%
NC1=NC2(CCCC2)C(c2ccc(Cl)c(Cl)c2)C(N)=N1 (centres undefined),2.63%,3.21%,4.7%
O=C(CCCCCNC(=O)c1ccc(O)c(-c2ccc(Cl)c(Cl)c2)c1)NCCN1CCCC1,1.19%,0.7%,1.56%
Clc1ccc(-c2cc(-c3csc(Nc4ccncc4)n3)on2)cc1,1.41%,5.17%,1.32%
Fc1ccc2[nH]ccc(=NN=CC=Cc3ccccc3)c2c1,1.52%,3%,-2.56%
C(=NN=c1cc(-c2ccccc2)[nH]c2ccccc12)c1cccnc1,15.1%,11.7%,6.62%
Cc1ccc(C(=O)Nc2ccc(Cl)c(N3CCN(CCc4ccccc4)CC3)c2)cc1,4.14%,8.02%,6.51%

Structure (SMILES),inhibition [1],inhibition [2],inhibition [3]
CC(O)c1cccc(-c2ccc(Nc3ccnc4cc(-c5nccs5)ccc34)cc2)c1 (centres undefined),4.55%,4.09%,4.15%
Cc1ccc(O)cc1Nc1ccnc2cc(-c3ccc(CN4CCCCC4)o3)ccc12,14.4%,12.2%,13.8%
Clc1ccc(-c2ccc(CNCCCN3CCCC3)cc2)cc1,4.04%,3.04%,3.65%
CCn1c(Sc2ccc(C#N)c([N+](=O)[O-])c2)nnc1-c1cccc(Cl)c1,16.9%,14.9%,11.8%
O=C1c2ccccc2C(=O)N1CCOc1c(Br)cc(Br)cc1CNCCCNc1cc(=O)c2ccccc2[nH]1,2.28%,1.96%,3.03%
CN1CCN(Cc2cccc(-c3cc4nccc(Nc5ccc(Oc6ccccc6)cc5)c4cc3Cl)c2)CC1,-1.94%,0.9%,1.01%
COc1ccc(CCNc2ccnc3cc(Cl)ccc23)cc1OC,2.61%,2.36%,0.21%
CC(Sc1nnc(-c2cccs2)[nH]1)C(=O)c1c[nH]c2ccccc12 (centres undefined),0.9%,1.35%,0.63%
CN(C)CCNC(=O)c1csc(Nc2ccc(Cl)c(Cl)c2)n1,0.89%,1.38%,2.28%
COc1ccc(C=Cc2cc(=N)c3ccccc3[nH]2)cc1,3.18%,2.77%,0.89%
COc1cc(Cc2cnc(N)nc2N)ccc1OCC(=O)Nc1ccc(C)cc1,8.4%,9.26%,8.92%
COc1cccc(-n2ncc3c(N/N=C/c4ccc(CN(C)CCN(C)C)cc4)ncnc32)c1,10.7%,10.3%,7.16%
CN(C)CCOc1ccc(-c2cc(-c3ccc(Cl)c(O)c3)c(-c3ccncc3)o2)cc1,4.55%,-0.72%,4.9%
Cc1cnc(NCCc2ccc(F)cc2)nc1N[C@@H](CC(C)C)C(=O)Nc1ccccc1,5.17%,4.05%,4.26%
CCCCN1CCN(c2cc(NS(=O)(=O)c3cccc(C(=O)Nc4ccc(C(F)(F)F)cc4)c3)ccc2OC)CC1,0.33%,-1.12%,-1.22%
O=C(/C=C/c1ccc(C(F)(F)F)cc1)NCCCCCN1CCCN(C(=O)Nc2ccc(Cl)c(Cl)c2)CC1,-0.66%,-0.09%,-0.19%
CC[C@H](C)CNC(=O)c1cccc(-c2cccc(CN3CCC(N4CCCC4)CC3)c2)n1,-2.59%,-0.05%,-0.2%
CC(=O)c1ccc(Nc2c(C(N)=O)cnc3cc(-c4c(C)noc4C)ccc23)cc1,8.14%,6.39%,5.76%
O=C(NCCNc1ccnc2cc(Cl)ccc12)c1ccccc1F,-1.91%,1.06%,-0.19%
CN(C)CCNC(=O)N1CCCN(c2ncnc3cc(-c4ccc(Cl)cc4)sc23)CC1,-0.35%,-1.89%,0.1%
Cc1ccc(OC2CCN(CCCCC3(C)C(=O)Nc4ccccc43)CC2)cc1 (centres undefined),4.24%,15.1%,9.07%
CCc1c(C(=O)NC2CCC(N3CCC(c4ccccc4OC)CC3)CC2)[nH]c2ccc(Br)cc12 (centres undefined),0.33%,-0.12%,-0.91%
O=C(Nc1ccc(OCc2ccccc2)cc1)c1nc2ccccc2nc1Cl,1.33%,1.29%,1.34%
